FXN GAA850 act = increases GAA850 frataxin promoter reporter activity; HEK293 lucGAA850 FXN promoter luciferase reporter, 24 h; percent of 10 µM SAHA response; activation, % at 6 µM; 360,000 tested, 0.56% active; AID 540364;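 active = activation above the average of all compounds screened plus 3 SD, cutoff fixed separately per campaign, cut at about 7.5% in these data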;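 note: 0% = DMSO wells and 100% = 10 µM SAHA wells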
SMARCA2 act = increases SMARCA2 function in MMTV reporter cells. MG213 cells, MMTV-luciferase reporter, dexamethasone, overnight. activation, % at 9.1 µM. 370,000 tested, 1% active. AID 652017; in the data active = activation above about 7.8%;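 note: 0% = vehicle wells and 100% = reference activator wells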
NR2F2 inh = blocks human COUP-TFII nuclear receptor; HEK293T NGFI-A luciferase reporter, luminescence; inhibition, % at 8.6 µM; 370,000 tested, 0.7% active; AID 686940;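 active = inhibition above a per-plate cutoff, mean inhibition of test wells between control levels plus 3 SD, cut at about 38% in these data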;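 note: cells cotransfected with COUP-TFII expression vector driving the NGFI-A reporter; 0% = median of COUP-TF2 test wells and 100% = reporter-only cells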
Gli-Sufu antag = antagonists of Gli-Sufu signaling; Sufu-KO-LIGHT fibroblasts, Gli luciferase reporter luminescence; inhibition, % at 5 µM; 340,000 tested, 0.74% active; AID 588413;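 active = inhibition above about 55%, limit read from the data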;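 note: 0% = DMSO-treated cells and 100% = wells with medium but no cells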
GalR3 antagonist = antagonists of human GalR3; O60755; HEK293 GalR3-CNG cAMP membrane potential fluorescence; galR3 body fused to GalR1 C-terminus; inhibition, % at 3 µM; 360,000 tested, 0.44% active; AID 651719;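 active = inhibition above the screen-wide average plus 3 SD, cut at about 13% in these data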;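 note: forskolin and galanin both at EC90 stimulate the cells; cAMP rise reported by CNG channel membrane potential dye signal; 0% = forskolin plus galanin with DMSO and 100% = forskolin alone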
Target sequence (O60755 1-299 limits assumed): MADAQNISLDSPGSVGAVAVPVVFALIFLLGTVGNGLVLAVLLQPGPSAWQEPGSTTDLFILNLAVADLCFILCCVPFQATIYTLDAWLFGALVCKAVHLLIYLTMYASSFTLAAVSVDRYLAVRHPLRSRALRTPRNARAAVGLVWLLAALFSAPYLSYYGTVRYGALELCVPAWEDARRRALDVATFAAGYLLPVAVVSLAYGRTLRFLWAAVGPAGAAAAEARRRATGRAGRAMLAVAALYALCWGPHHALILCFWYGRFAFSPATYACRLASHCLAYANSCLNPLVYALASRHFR
Cardio protect = modulators protecting cardiomyocytes from myocardial damage; H9c2 cardiomyocytes, H2O2 injury protection, ATPLite, 2 h; protection from H2O2 cell death, % at 20 µM; 360,000 tested, 0.63% active; AID 588492;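 active = compounds giving at least 50% protection of heart cells from peroxide-induced death in the single-dose screen, raw or plate-pattern-corrected value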;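 note: 0% = DMSO wells with peroxide and 100% = DMSO wells without peroxide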
Numbers without * were called inactive; . = no result shown; ! = not confirmed by another sample. A selection: hits, their analogues and other compounds. The true share with any hit is near 3.4%.

SMILES	FXN GAA850 act	SMARCA2 act	NR2F2 inh	Gli-Sufu antag	GalR3 antagonist	Cardio protect
O=C(NCc1ccc2c(c1)OCO2)c1n[nH]c(=O)c2ccccc12	3	3	-7	-7	-2	68*
COc1cccc(C(NC(C)=O)c2ccc3cccnc3c2O)c1 (stereo not drawn)	-9	-4	-11	69*	-5	19
CCN(CC)c1ccc(/C=N/NC(=O)c2nnn(-c3nonc3N)c2C(C)C)c(O)c1	-10	-4	-40	92*	-2	26
COc1ccc(C#CCN(C)/C(N)=N/C(=O)OCc2ccccc2)cc1	.	-4	17	.	.	.
CN(CCc1ccccc1)C(=O)c1[nH]c(C(F)(F)F)nc1-c1ccccc1	.	-2	8	.	-5	-4
Cc1cc(Br)c2nc(-c3cccc(Br)c3)c(Cc3cccc(Cl)c3)n2c1	.	5	10	.	-3	.
O=C(Nc1nc(-c2ccccn2)cs1)c1cc(S(=O)(=O)N2CCOCC2)ccc1F	-2	1	14	-7	0	59*
Cc1cc(C=O)c(C)n1-c1cc(C(F)(F)F)ccc1N1CCOCC1	0	-3	19	2	-4	138*
C[C@H](NC(=O)c1nc[nH]c1C(=O)NCC(=O)OCc1ccccc1)c1ccccc1	-1	1	10	-13	-1	84*
C[C@@H]1CN([C@H](C)CO)C(=O)CCCn2nncc2CO[C@H]1CN(C)Cc1cccnc1	0	2	-1	.	-4	-1
O=C1NC(=S)SC1=Cc1cccs1	1	0	4	-2	-5	-8
Cc1cccc(NC(=O)c2nc[nH]c2C(=O)NCCCCCCNC(=O)c2[nH]cnc2C(=O)Nc2cccc(C)c2)c1	-1	1	-3	-3	-3	95*
CC(NC(=O)C12CC3CC(C)(CC(C)(C3)C1)C2)c1ccncc1 (stereo not drawn)	8	-1	13	15	-6	3
N#CC(c1ccc(Cl)cc1)c1ccc2c(C(F)(F)F)cc(C(F)(F)F)nc2n1 (stereo not drawn)	-14	-11	58*	92*	36*	-24
CCOC(=O)C1CCN(c2cc3c(cc2NC(=O)c2ccccc2)n(C)c(=O)n3C)CC1	1	-5	-9	49	3	66*
COc1cc(C2CC(=O)Oc3cc4c(cc32)OCO4)cc(OC)c1OC (stereo not drawn)	0	-1	-3	-9	3	-1
CCN1CCc2c(sc(NC(=O)c3ccc(S(=O)(=O)N(C)c4ccccc4)cc3)c2C(=O)NC)C1	1	.	.	17	.	57*
CC(=O)C1CCC2C3CCC4CC(=O)CCC4(C)C3C(O)CC12C (stereo not drawn)	2	-4	1	8	-4	-8
Nc1c(Cl)ncnc1N/N=C/c1ccccn1	.	-2	2	77*	0	.
CCCC(=O)NC(c1ccccc1)c1ccc2cccnc2c1O (stereo not drawn)	-7	-4	9	-11	3	30
Cc1cccc(-c2nc(CN3CCCC(C(=O)NC4CCC(C)CC4)C3)c(C)o2)c1 (stereo not drawn)	2	1	-2	3	2	-19
COc1cccc(/C=N/NC(=O)Cn2nc(C)c([N+](=O)[O-])c2C)c1O	-4	-2	-2	13	-5	54*
O=C(CN1CCN(c2ccccn2)CC1)Nc1ccccc1C(=O)Nc1ccccc1	4	-1	-1	-2	2	24
O=C(O)C(=Cc1ccc([N+](=O)[O-])cc1)c1cccc(Cl)c1	0	1	-2	.	-2	-2
CN(CCOC(=O)c1cc2ccccc2o1)C1CN(Cc2cn(Cc3ccccc3Cl)nn2)S(=O)(=O)C1 (stereo not drawn)	.	-2	-18	.	.	.
Cc1ccc(Nc2nc(CSc3nnc(-c4ccccc4C)n3C)cs2)cc1	2	-1	-14	-15	1	-12
CC(C)(C)C(=O)OC12CCCN(C1)/C(=C/c1ccncc1)C2 (stereo not drawn)	.	-2	26	.	.	.
COc1ccc(O)c(/C=N/n2c(-c3ccco3)csc2=Nc2cccnc2)c1	2	-3	-27	0	-1	-6
